From PubChem BioAssay AID493175 (National Center for Advancing Translational Sciences (NCATS), 2011)
Inconclusive results are not listed. A number with no mark means an inactive call. Calls of active or inactive are those of the source. Calls come from the whole dose curve; as a rule, active = well fitted curve in the direction sought with a large enough effect; inconclusive = small, poorly fitted or top-dose-only effect, or another doubt; inactive = no such curve, though single readings can be large or run the other way.

biological target: Luciferin 4-monooxygenase (Photinus pyralis) (UniProt P08659); assay: miR-21 counterscreen using purified firefly luciferase; conditions: purified P. pyralis luciferase, luminescence; series mostly up to 57.5 µM
From the text: MLPCN Grant: 1 R21 NS059478-01 Assay Provider: Qihong Huang, The Wistar Institute NCGC Assay Overview: MicroRNAs (miRNAs) are endogenously encoded small (~20-25 nucleotides), nonprotein-coding RNAs that are involved in post-transcriptional repression of target messenger RNAs (mRNAs) (Le and Hannon, 2004). Estimated to be involved in the regulation of 30% of all protein-coding mRNAs (Filipowicz et al., 2008), miRNAs play a significant role in many biological processes including cellular differentiation and tissue development (Ghildiyal and Zamore, 2009). […] Compounds active in the miR-21 FLuc assay were clustered using Leadscope and active chemical series were prioritized based on chemical properties, potential for medicinal chemistry optimization, and SAR. Within each chemical series, representative compounds were re-acquired to test for activity in a secondary assay based on the quality of their CRC, efficacy, and potency. This secondary assay to determine if compounds active in the miR-21 FLuc assay were just luciferase inhibitors. Compounds found active in both the miR-21 FLuc and purified FLuc assays are considered as false positives. Keywords: NIH Roadmap, MLPCN, MLSMR, qHTS, miR-21, firefly luciferase, FLuc, miRNA.
NCGC Assay Protocol Summary: Reagents: 50mM Tris acetate, pH 7.5; 10mM Mg acetate; 10uM D-luciferin (Sigma #L9504); 10uM ATP; 0.01% Tween-20; 0.05% BSA; 10nM P. pyralis luciferase (Sigma #L9506) Control compounds used were two known firefly luciferase inhibitors (compounds (2) and (5) in Auld et al., 2010), and DMSO. Assay Summary: Three microliters containing firefly luciferase substrates in buffer (final concentrations: 50mM Tris acetate, pH 7.5, 10mM Mg acetate, 0.01% Tween-20, 0.05% BSA, 10uM D-luciferin, and 10uM ATP) are dispensed into each well of a Greiner white, solid-bottom 1536-well format plate using a flying reagent dispenser (FRD). These assay plates were then treated with 23nL of compound or DMSO using a Kalypsys pin tool, which allows for delivery of a 6-point interplate titration of each compound to the assay plate (quantitative HTS), with a final compound concentrations ranging from approximately 60 µM to 7pM. One microliter of firefly luciferase in […] Tris-acetate buffer was then delivered by FRD to each well for a final enzyme concentration of 10nM. Luciferase activity was then measured using a ViewLux CCD imager (PerkinElmer), with an average exposure time of 2-30 seconds (2X binning, medium/high gain).

Sequence of Luciferin 4-monooxygenase (Photinus pyralis) (P08659 whole entry, looked up): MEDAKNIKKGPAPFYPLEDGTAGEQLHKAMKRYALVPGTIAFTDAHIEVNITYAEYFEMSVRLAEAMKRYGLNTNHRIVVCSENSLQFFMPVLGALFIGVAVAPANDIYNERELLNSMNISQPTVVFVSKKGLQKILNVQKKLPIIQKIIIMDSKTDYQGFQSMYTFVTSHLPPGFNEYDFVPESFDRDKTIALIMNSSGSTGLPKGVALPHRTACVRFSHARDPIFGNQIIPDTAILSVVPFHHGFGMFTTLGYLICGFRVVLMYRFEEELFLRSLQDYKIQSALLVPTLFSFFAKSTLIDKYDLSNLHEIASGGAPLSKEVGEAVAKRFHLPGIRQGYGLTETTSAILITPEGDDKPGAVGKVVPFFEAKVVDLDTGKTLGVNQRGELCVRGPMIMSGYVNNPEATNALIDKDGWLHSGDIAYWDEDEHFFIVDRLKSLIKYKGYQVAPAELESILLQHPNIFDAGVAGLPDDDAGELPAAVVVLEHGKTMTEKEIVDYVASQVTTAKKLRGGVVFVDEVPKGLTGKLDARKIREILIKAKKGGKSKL

Structure (SMILES) | outcome | activity change, negative = inhibition
Cc1cccc(-n2nnc(-c3nc(-c4cccs4)no3)c2N)c1C | inactive | 
COCc1cc(C)nc2sc(C(=O)OC(C)C)c(N)c12 |  | -1.1% [at 2.3 µM]
COc1ccccc1NC(=O)C/C(C)=N/NC(=O)c1ccccn1 | inactive | 
Nc1c(-c2nc(-c3cccs3)no2)nnn1-c1cccc(F)c1 | inactive | 
c1ccc(C2=Nn3c(nnc3-c3cc(-c4ccccc4)n[nH]3)SC2)cc1 |  | -18.1% [at 2.3 µM]
CCc1nonc1NC(=O)c1oc2ccc(C)cc2c1C | inactive | 
CCCCN1C(C(=O)c2ccccc2)=C(OC(C)=O)c2ccccc2S1(=O)=O | inactive | 
COc1ccc(CNc2nc(-c3ccco3)nn2C(=O)CC(C)C)cc1 | inactive | 
CC(=O)c1cnc2nc(SCc3ccccc3)nn2c1C | inactive | 
Cc1ccc2c(C)c(C(=O)N(C)C(C)c3ccncn3)oc2c1C (centres undefined) | inactive | 
C[C@]12CC[C@H]3C(=CCc4cc(O)ccc43)[C@@H]1CCC2=O | inactive | 
N#Cc1cc2cc3c(cc2nc1SCC(=O)N1CCOCC1)OCO3 | inactive | 
Nc1c(-c2nc(-c3ccncc3)no2)nnn1CC(=O)Nc1ccccc1 | inactive | 
Cc1ccccc1OCCn1cnc2c(N)ncnc21 | inactive | 
O=C(Nc1ccc(-c2nc3ccccc3[nH]2)cc1)c1ccc2c(c1)OCO2 | inactive | 
Cc1cc(C)n2c(SCc3ccccc3Cl)nnc2n1 | inactive | 
CCCCOc1ccccc1CC1C(=O)Nc2ccc(Br)cc21 (centres undefined) | inactive | 
Cc1ccc(C)c(Nc2nc3nonc3nc2Nc2cccc(C)c2C)c1 | inactive | 
COc1ccc(CCNc2ncnc3c2cnn3-c2cc(Cl)ccc2C)cc1 | inactive | 
CCCn1c(=O)c2sccc2n2c(CCCC(=O)Nc3ccc(Oc4ccc(Cl)cc4)cc3)nnc12 | inactive | 

Structure (SMILES) | outcome | activity change, negative = inhibition
Cc1cc(C)cc(NC(=O)CSc2nnc(CNC(=O)c3ccco3)o2)c1 | inactive | 
CCC(Oc1ccccc1F)C(=O)N1CCC(c2nc3ccccc3s2)CC1 (centres undefined) | inactive | 
Cc1ccc(CNc2nc3nc(C)c(Cl)c(C)n3n2)cc1 | inactive | 
Cc1ccc(Nc2ncnc(N)n2)cc1C | inactive | 
CCc1nonc1NC(=O)c1oc2ccccc2c1C | inactive | 
Nc1c(C(=O)Nc2ccccc2Br)sc2nc(-c3cccs3)ccc12 | inactive | 
COc1cc(Cl)c(C)cc1Nc1c2c(nc3ccccc13)CCC2 | inactive | 
COc1ccc(NC(=O)CSc2nnc(-c3cccs3)o2)cc1 | inactive | 
CN(C(=O)CSc1nnc(-c2ccccc2F)o1)C1CCCCC1 | inactive | 
CS(=O)(=O)c1ncc(Cl)c(C(=O)Nc2ccc3ccccc3c2)n1 | inactive | 
CCS(=O)(=O)n1nc(-c2ccccc2)nc1NCc1ccco1 | inactive | 
Cc1ccc(-c2nsc(SCC(=O)Nc3ccc4c(c3)OCO4)n2)cc1 | inactive | 
Cc1cccc(-c2nnc(SCC(=O)Nc3ccc(C)c(C)c3)o2)c1 | inactive | 
Cc1ccc(SCC(=O)Nc2ccc3oc(-c4ccc(F)cc4)nc3c2)cc1 | inactive | 
COc1nc(Nc2cccc(C(F)(F)F)c2)nc(OC)n1 | inactive | 
O=C(CSc1nnc(-c2ccncc2)o1)Nc1nncs1 | inactive | 
O=S(=O)(c1ccc(F)cc1)n1ccc(-c2cnc(-c3ccccc3)s2)n1 | inactive | 
COc1cccc(-n2nnc(-c3nc(-c4cccs4)no3)c2N)c1 | inactive | 
CCS(=O)(=O)c1ncc(Cl)c(C(=O)Nc2ccc(S(=O)(=O)N(C)c3ccccc3)cc2)n1 | inactive | 
